These results are taken from PubChem BioAssay (NCATS).

Active and inactive are the calls of the source.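 Rule for the calls: active = compounds whose dose series gives a full or clear partial fitted curve of increased nuclear translocation; inconclusive = weak partial curve or effect only at the top dose; inactive = no dose-dependent translocation response.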
Potency is the fitted concentration of half-maximal effect.

Glucocorticoid receptor (Homo sapiens), sequence (P04150 whole entry, looked up): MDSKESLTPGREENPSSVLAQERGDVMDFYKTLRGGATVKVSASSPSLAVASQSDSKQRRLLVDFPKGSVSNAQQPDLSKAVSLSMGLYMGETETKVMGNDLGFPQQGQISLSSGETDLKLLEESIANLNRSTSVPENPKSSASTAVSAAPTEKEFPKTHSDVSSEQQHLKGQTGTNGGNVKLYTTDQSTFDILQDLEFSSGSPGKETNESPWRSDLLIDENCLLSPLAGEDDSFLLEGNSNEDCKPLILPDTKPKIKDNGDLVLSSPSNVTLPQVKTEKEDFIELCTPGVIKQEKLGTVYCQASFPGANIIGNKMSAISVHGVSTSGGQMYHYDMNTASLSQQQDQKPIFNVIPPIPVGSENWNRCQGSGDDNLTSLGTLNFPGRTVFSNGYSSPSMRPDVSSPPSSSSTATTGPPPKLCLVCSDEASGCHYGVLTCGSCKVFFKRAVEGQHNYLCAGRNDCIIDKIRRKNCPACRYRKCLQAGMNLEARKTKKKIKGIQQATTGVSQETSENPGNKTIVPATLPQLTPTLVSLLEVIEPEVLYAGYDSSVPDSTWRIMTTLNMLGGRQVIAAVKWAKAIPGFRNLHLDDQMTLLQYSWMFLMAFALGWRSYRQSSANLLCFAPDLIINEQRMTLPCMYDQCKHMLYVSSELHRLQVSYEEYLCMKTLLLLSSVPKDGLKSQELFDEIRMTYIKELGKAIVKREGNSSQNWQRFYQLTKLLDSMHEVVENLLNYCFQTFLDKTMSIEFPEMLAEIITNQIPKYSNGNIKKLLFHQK

This experiment has as its target Glucocorticoid receptor (Homo sapiens) (UniProt P04150). The experiment in a line: GR-GFP Redistribution (AID 450). The note with it: U2OS GR-GFP nuclear translocation, laser cytometry, 2 h; series mostly up to 20.6 µM.
For the compound `CC1(C)Cc2c(oc3ncn4ncnc4c23)CO1`, the Potency was > 20.6 µM (inactive).

As to `NC(=O)C(c1ccccc1)C1CCCC1` (stereo not given), the Potency was > 20.6 µM (inactive).

Consider `COc1ccc(C2=Nn3c(nnc3-c3cccnc3)SC2)cc1OC`, for which the Potency was > 20.6 µM (inactive). To `O=C1CC(c2ccccc2)NC(=O)N1` (stereo not given) belongs > 20.6 µM (inactive); to `CSCCC(CO)NC(=O)OCc1ccccc1` (stereo not given), > 20.6 µM (inactive); to `c1ccc(Cc2nn[nH]n2)cc1`, > 20.6 µM (inactive). As to `COC(=O)c1ccc(C2/C(=C(/O)c3ccc(OC)cc3)C(=O)C(=O)N2c2cc(C)on2)cc1` (stereo not given), the Potency was > 20.6 µM (inactive). As for `CC1(C)Cc2c(C#N)c(N3CCN(C(=O)c4ccccc4)CC3)nc(-c3ccco3)c2CS1`, the Potency was > 20.6 µM (inactive). Consider `CCc1nc(N2CCOCC2)c(C#N)c2c1CCCC2`, for which the Potency is > 20.6 µM (inactive). To `NS(=O)(=O)c1ccc(-c2ccc(C=NC3CCS(=O)(=O)C3)o2)cc1` (stereo not given) belongs > 20.6 µM (inactive). To `COC(=O)C1=C(C)OC(N)=C(C#N)C1c1ccc(OC)c(OC)c1OC` (stereo not given) belongs > 20.6 µM (inactive); to `COCCNc1nc2c(c(=O)n(C)c(=O)n2C)n1Cc1cccc(C(F)(F)F)c1`, > 20.6 µM (inactive). As for `C1CNCCNCCCNCCNC1`, the Potency was > 20.6 µM (inactive). For the compound `O=C(O)C1CSC(CCc2ccccc2)N1` (stereo not given), the Potency was > 20.6 µM (inactive). Take `CC(C)OC(=O)CC1=NC(=O)CS1`: the Potency is > 20.6 µM (inactive). Take `COCCCn1c2nc3ccccc3nc2c2c(=O)n(-c3ccccc3OC)c(C)nc21`: the Potency was > 20.6 µM (inactive). For `COc1ccc(-c2ncncc2-c2csc(C)n2)c(O)c1`, the Potency was > 20.6 µM (inactive). For `CCCC1Cc2c(sc3ncnc(N)c23)CO1` (stereo not given), the Potency is > 20.6 µM (inactive). For the compound `CCCCc1nc2n[nH]c(N)c2c2c1CCCC2`, the Potency was > 20.6 µM (inactive). Then `COC(=O)c1[nH]c2ccc(Cl)cc2c1NC(=O)C1CC1`, with > 20.6 µM (inactive). Then `CCCOc1ccc(/C(O)=C2/C(=O)C(=O)N(CCN(C)C)C2c2ccc(OC)c(OC)c2)cc1` (stereo not given), with > 20.6 µM (inactive).

As to `O=C(NCc1ccccc1)/C(=N\O)c1ccccc1`, the Potency is > 20.6 µM (inactive). As for `COC(=O)CC1=NC(=O)CS1`, the Potency is > 20.6 µM (inactive). To `O=C(NCCCn1ccnc1)C(Cc1ccccc1)N1C(=O)c2ccccc2C1=O` (stereo not given) belongs > 20.6 µM (inactive); to `CN1CCN(C(=O)CSc2nc(-c3ccncc3)ccc2C#N)CC1`, > 20.6 µM (inactive); to `Cc1cccc(C)c1OCC(O)CNS(=O)(=O)c1ccccc1C(=O)N1CCOCC1` (stereo not given), > 20.6 µM (inactive). For the compound `Cc1cc(C)c(NC(=O)OCCN2CCOCC2)c(C)c1`, the Potency was > 20.6 µM (inactive). As for `CC12CCC(C(=O)N(CCC#N)CCC#N)(CC1=O)C2(C)C` (stereo not given), the Potency was > 20.6 µM (inactive). To `C=C(C)Cn1c(-c2ccc(OC)cc2)nc2ccccc21` belongs > 20.6 µM (inactive); to `C=CCNc1nc(NCc2ccccc2)c(C#N)c2c1CN(C)CC2`, > 20.6 µM (inactive).

For `CCOC(=O)c1c(C(F)(F)C(F)(F)C(F)(F)C(F)(F)F)n[nH]c1C`, the Potency was > 20.6 µM (inactive).

For `COCCN(Cc1ccccc1)P(=O)(O)c1ccccc1OCC(=O)O`, the Potency is > 20.6 µM (inactive). Then `CC(NC(=O)NC(N)=O)(C(F)(F)F)C(F)(F)F`, with > 20.6 µM (inactive). `CC(C)(C)NC(=O)CSc1nsc(SCC(=O)NC(C)(C)C)c1C#N`: the Potency is > 20.6 µM (inactive).

`O=C(CCN1CCCCC1)Nc1cccc(Cl)c1`: the Potency was > 20.6 µM (inactive). To `C=CCOc1nc2c(c(=O)n(C)c(=O)n2C)n1Cc1ccccc1Cl` belongs > 20.6 µM (inactive); to `Cc1ccc(C(=O)C2=C(O)C(=O)N(c3ncccn3)C2c2ccc(Cl)cc2)o1` (stereo not given), > 20.6 µM (inactive); to `Cn1c(SCC(=O)N2CCOCC2)nnc1-c1ccc(Cl)cc1Cl`, > 20.6 µM (inactive). With `O=C1C2ON(c3ccccc3)C(c3cccnc3)C2C(=O)N1c1ccccc1` (stereo not given), the Potency was > 20.6 µM (inactive). To `Cc1nnc(C)n1/N=C/c1cccn1C` belongs > 20.6 µM (inactive).
